Experimental data from the supplement of paper PMC6522484.
± gives the standard deviation of the averaged measurements.

Tests used:
DLD1 [1] = experiment: cell viability (CellTiter-Glo) relative to plate median (fraction of plate median); higher = more viable cells; conditions: 5 µM; treatment time 24 h; reporter: 7TFP
How it was run: (§1)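 Stable lentiviral TCF/Wnt firefly luciferase reporters (7TFP or TCF4/Wnt) were present in the colorectal cancer cell lines used. These cells received library compounds at a final 5 µM for 24 h, and parallel plates were read for firefly luciferase or CellTiterGlo luminescence. Each well was normalised to the plate median, and the value reported is the mean of two independent replicates.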

HCT116 = experiment: as above; conditions: 5 µM; treatment time 24 h; reporter: TCF4/Wnt
How it was run: as §1

SW480 [2] = experiment: as above; conditions: 5 µM; treatment time 24 h; reporter: 7TFP
How it was run: as §1

DLD1 [3] = experiment: TCF/Wnt firefly luciferase reporter signal relative to plate median (fraction of plate median); higher = higher Wnt reporter signal; conditions: 5 µM; treatment time 24 h; reporter: 7TFP
How it was run: as §1

SW480 [4] = experiment: as above; conditions: 5 µM; treatment time 24 h; reporter: 7TFP
How it was run: as §1

Row | SMILES | cell viability (DLD1 [1]) | cell viability (HCT116) | cell viability (SW480 [2]) | TCF/Wnt firefly luciferase reporter signal (DLD1 [3]) | TCF/Wnt firefly luciferase reporter signal (SW480 [4])
1 | CC(C)(Oc1ccc(C2CC2(Cl)Cl)cc1)C(=O)O (stereo not given) | 1.06 ± 0.05 | 0.968 ± 0.074 | 1.06 ± 0.014 | 0.943 ± 0.18 | 0.963 ± 0.17
2 | C=C1C2=CC(=O)O[C@@H](c3ccoc3)[C@]2(C)CC[C@@H]1[C@@]1(C)C=CC(=O)C(C)(C)[C@@H]1CC(=O)OC | 1.14 ± 0.071 | 1.2 ± 0.092 | 1.12 ± 0.05 | 1.01 ± 0.1 | 0.987 ± 0.033
3 | CC1(C)NC(=O)N(c2ccc([N+](=O)[O-])c(C(F)(F)F)c2)C1=O | 1.05 ± 0.084 | 0.983 ± 0.052 | 1 ± 0.042 | 1.02 ± 0.014 | 0.961 ± 0.044
4 | CN1CCN(C(c2ccccc2)c2ccccc2)CC1 | 1.04 ± 0.021 | 0.953 ± 0.018 | 1.07 ± 0.028 | 0.977 ± 0.12 | 1.01 ± 0.12
5 | NC(=O)NC1NC(=O)NC1=O (stereo not given) | 1.03 ± 0.014 | 1.09 ± 0.057 | 1.01 ± 0.03 | 1.02 ± 0.15 | 1.055 ± 0.0071
6 | CC(=O)Nc1c(I)cc(I)c(C(=O)O)c1I | 1 ± 0.16 | 0.987 ± 0.014 | 0.946 ± 0.055 | 0.995 ± 0.092 | 1.09 ± 0.099
7 | CNC1(C)C2CCC(C2)C1(C)C (stereo not given) | 0.844 ± 0.018 | 0.972 ± 0.11 | 0.924 ± 0.038 | 1.05 ± 0.021 | 0.904 ± 0.054
8 | Cc1cn([C@H]2C[C@H](N=[N+]=[N-])[C@@H](CO)O2)c(=O)[nH]c1=O | 0.976 ± 0.012 | 0.958 ± 0.018 | 1 ± 0.022 | 0.874 ± 0.02 | 0.928 ± 0.011
9 | C[C@H](CCC(=O)O)[C@H]1CC[C@H]2[C@@H]3[C@H](O)C[C@@H]4C[C@H](O)CC[C@]4(C)[C@H]3CC[C@]12C | 1 ± 0.021 | 1.01 ± 0.22 | 1.025 ± 0.0071 | 0.949 ± 0.038 | 1.1 ± 0.028
10 | Cc1cc(C)cc(OCC2CNC(=O)O2)c1 (stereo not given) | 0.964 ± 0.013 | 1.07 ± 0.1 | 0.975 ± 0.05 | 1.02 | 0.957 ± 0.039
11 | CCCCCCCCCCCCCCCCCCOCC(O)CO (stereo not given) | 0.991 ± 0.084 | 0.989 ± 0.073 | 1.02 ± 0.021 | 1.035 ± 0.0071 | 1.01 ± 0.09
12 | CCC(C)(C)C(=O)O[C@H]1C[C@@H](C)C=C2C=C[C@H](C)[C@H](CC[C@@H]3C[C@@H](O)CC(=O)O3)[C@H]21 | 0.864 ± 0.23 | 0.8745 ± 0.005 | 0.99 ± 0.071 | 0.902 ± 0.34 | 0.827 ± 0.41
13 | C=C(C)[C@@H]1CC[C@]2(C(=O)O)CC[C@]3(C)[C@H](CC[C@@H]4[C@@]5(C)CC[C@H](O)C(C)(C)[C@@H]5CC[C@]43C)[C@@H]12 | 1.03 ± 0.021 | 1.09 | 1.005 ± 0.0071 | 1.055 ± 0.0071 | 1.01 ± 0.014
14 | CC(=O)c1oc2c(C)c3oc(=O)cc(C)c3cc2c1C [2-Acetyl-3,5,9-trimethylfuro[3,2-g]-chromen-7-one (VFT-04)] | 1.02 ± 0.11 | 0.96 ± 0.05 | 1.085 ± 0.0071 | 1.16 ± 0.028 | 1.12 ± 0.078
15 | OC[C@@H](O)[C@@H](O[C@@H]1O[C@H](CO)[C@H](O)[C@H](O)[C@H]1O)[C@H](O)[C@@H](O)CO | 1.02 ± 0.038 | 0.904 ± 0.067 | 0.979 ± 0.021 | 0.781 ± 0.083 | 1.03 ± 0.1
16 | O=C(O)CCCC[C@@H]1SC[C@@H]2NC(=O)N[C@@H]21 | 1.03 ± 0.063 | 0.954 ± 0.04 | 0.948 ± 0.0042 | 0.982 ± 0.022 | 0.963 ± 0.0042
17 | C[C@H](CCC(=O)O)[C@H]1CC[C@H]2[C@@H]3CC[C@@H]4C[C@H](O)CC[C@]4(C)[C@H]3CC[C@]12C | 1.11 ± 0.11 | 1.17 ± 0.15 | 1.04 ± 0.028 | 1.21 ± 0.11 | 1.16 ± 0.014

Row | SMILES | cell viability (DLD1 [1]) | cell viability (HCT116) | cell viability (SW480 [2]) | TCF/Wnt firefly luciferase reporter signal (DLD1 [3]) | TCF/Wnt firefly luciferase reporter signal (SW480 [4])
18 | CC(=O)CCCCn1c(=O)c2c(ncn2C)n(C)c1=O | 0.93 ± 0.015 | 0.911 ± 0.054 | 0.94 ± 0.051 | 1.15 ± 0.085 | 1.03 ± 0.014
19 | COc1c2c(c(O)c3c4c(c(C)cc13)C1OC3(C(OC)OC)OC1C(O[C@H]1C[C@@H](O)[C@@](O)(C(C)=O)[C@H](C)O1)(O4)C3(O)CO)C(=O)C(O)CC2O[C@H]1C[C@@](C)(O)[C@H](OC(C)=O)[C@H](C)O1 (stereo not given in full) [Trioxacarcin B] | 1.09 ± 0.29 | 1.11 ± 0.014 | 1.06 | 0.739 ± 0.21 | 0.893 ± 0.14
20 | CC(C)c1c(O)c(-c2cc3c(c(C(C)C)c2O)CCC2C(C)(C)CCC[C@]32C)cc2c1CCC1C(C)(C)CCC[C@]21C (stereo not given in full) | 1.02 ± 0.083 | 1.07 ± 0.1 | 1.02 ± 0.035 | 1.26 ± 0.26 | 1.09 ± 0.014
21 | COc1cc2c(cc1OC)C1(O)C(=O)c3ccc(O)c(C(=O)O)c3OC1CO2 (stereo not given) | 1.05 ± 0.035 | 1.04 ± 0.059 | 1.08 ± 0.014 | 0.9145 ± 0.005 | 0.984 ± 0.14
22 | CC(Cc1cccc(C(F)(F)F)c1)NCCOC(=O)c1ccccc1 (stereo not given) | 0.984 ± 0.023 | 0.993 ± 0.011 | 0.955 ± 0.032 | 1.22 ± 0.057 | 1.14 ± 0.021
23 | O=C(OCc1ccccc1)c1ccccc1 | 1.03 ± 0.035 | 0.996 ± 0.062 | 0.928 ± 0.029 | 0.954 ± 0.14 | 0.999 ± 0.1
24 | Nc1nc(=O)c2nc(CNc3ccc(C(=O)N[C@@H](CCC(=O)O)C(=O)O)cc3)cnc2[nH]1 | 1.07 ± 0.057 | 0.977 ± 0.075 | 1.03 ± 0.044 | 1.01 ± 0.098 | 1.05 ± 0.12
25 | CCN(CC)CCNC(=O)c1ccc(N)cc1 | 1 ± 0.083 | 0.988 ± 0.06 | 1.02 ± 0.055 | 1.045 ± 0.0071 | 1.08 ± 0.099
26 | CC(=O)Oc1cc(OC(C)=O)c2c(c1)O[C@H](c1ccc(OC(C)=O)c(OC(C)=O)c1)[C@H](OC(C)=O)C2 | 1 ± 0.055 | 0.972 ± 0.15 | 1.01 ± 0.016 | 0.921 ± 0.044 | 1 ± 0.015
27 | CC(=O)Oc1ccc(-c2cc(=O)c3c(OC(C)=O)cc(OC(C)=O)cc3o2)cc1 | 0.993 ± 0.038 | 0.934 ± 0.093 | 0.9365 ± 0.005 | 1.01 ± 0.021 | 0.926 ± 0.011
28 | CC(C)CCC[C@@H](C)[C@H]1CC[C@H]2[C@@H]3C(=O)C=C4C[C@@H](O)CC[C@]4(C)[C@H]3CC[C@]12C | 1.1 ± 0.092 | 0.99 | 1.04 ± 0.1 | 0.959 ± 0.018 | 1.01 ± 0.027
29 | c1ccc2[nH]c(-c3cscn3)nc2c1 | 1.02 ± 0.021 | 1.17 ± 0.035 | 1.02 | 1.32 ± 0.16 | 1.18 ± 0.028
30 | COC(=O)c1c(C)cc(OC(=O)c2c(C)cc(O)c(C=O)c2O)c(C)c1O | 1.06 ± 0.021 | 1.07 ± 0.092 | 1.06 ± 0.064 | 1 ± 0.14 | 1.04 ± 0.028
31 | NCc1ccc(S(N)(=O)=O)cc1 | 0.962 ± 0.023 | 1 ± 0.069 | 0.991 ± 0.042 | 1.03 ± 0.17 | 1.12 ± 0.078
32 | NCCC(=O)N[C@@H](Cc1c[nH]cn1)C(=O)O | 1.08 ± 0.064 | 1.04 ± 0.021 | 1.01 ± 0.016 | 1.24 ± 0.092 | 1.17 ± 0.11
33 | CC(C)c1c(O)ccc2c1CCC1[C@@](C)(C=O)CCC[C@]21C (stereo not given in full) | 1.03 ± 0.021 | 1.01 ± 0.031 | 0.965 ± 0.04 | 1.03 ± 0.014 | 1.08 ± 0.028
